Drawing on PubChem BioAssay (NCI), this text covers growth inhibition for 38 compounds.

This is part of a sample that, as a whole, favours compounds with a hit. Of some 79,000 tested, about 15% had one in any assay. The source made the active and inactive calls. No stated cut-off is given here; in the data, active means growth inhibition above about 70%; inactive means the rest.

This experiment is described as follows: NCI Yeast Anticancer Drug Screen. Data for the bub3 strain (AID 167). The following applies: S. cerevisiae bub3 mutant strain, at 50.0 µM, hits give high values. Summed up:
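Inhibition values come from growth of compound-treated mutant yeast normalised to vehicle-treated controls.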
With `O=S1(=O)CS/C(=N/C(=S)N(Cc2ccccc2)Cc2ccccc2)N1c1ccccc1`, the growth inhibition was -3.85% (inactive). In the case of `O=C(OC1OC(COCc2ccccc2)C(OCc2ccccc2)C1OCc1ccccc1)c1ccc([N+](=O)[O-])cc1` (stereo not drawn) it was -5.3% (inactive); in that of `O=c1cc(-c2ccccc2)oc2c(N=Nc3ccccc3)ccc(O)c12`, 22.4% (inactive); in that of `C=CCNc1ccc(Cl)cc1Cl`, -8.75% (inactive). In the case of `O=C(CCc1ccc(O)c(O)c1)NCCc1cc(OCc2ccccc2)cc(OCc2ccccc2)c1` it was 82.2% (active). As for `CN(C)c1nc2ccc(Cl)cc2c(=O)[nH]1`, the figure is -17.9% (inactive); as for `Cc1ccc(S(=O)(=O)OC(c2ccc(C(OS(=O)(=O)c3ccc(C)cc3)(C(F)(F)F)C(F)(F)F)cc2)(C(F)(F)F)C(F)(F)F)cc1`, 4.4% (inactive). For the compound `CC(=O)C1(c2ccccc2)C(C)(C)C(C)(C)C(=O)C(C)(C)C1(C)C`, the growth inhibition is 12.9% (inactive). In the case of `CCOC(=O)NC(=O)c1cn(C2CCCCC2)c(=O)[nH]c1=O` it was -0.7% (inactive); in that of `Cc1ccc(N(C(=O)Nc2ccccc2)C2=NCC(C)S2)cc1C` (stereo not drawn), 39.3% (inactive); in that of `N#Cc1c(N)[n+]([O-])c2c([n+]1[O-])CCCC2`, -14.8% (inactive). As to `CC(C)(C)C(=O)CC(=O)C(C)(C)C.[Cu]`, the growth inhibition is -26.4% (inactive). In the case of `CC(=O)OCC(CO)(CO)COC(C)=O` it was -3.7% (inactive). In the case of `CC(C)CN(CC(C)C)C(=O)c1ccc([N+](=O)[O-])cc1` it was 38.1% (inactive).

With `ON(Cc1ccccc1)Cc1ccccc1`, the growth inhibition was 9.5% (inactive).

Take `COC(=O)c1c2c(cc3c1CC1(Cc4cc5c(cc4C1)CCCC5)C3)CCCC2`: the growth inhibition was -5.8% (inactive). As for `N#C/C(=C\C=C\c1ccccc1)C(N)=O`, the figure is -51.5% (inactive); as for `COC(=O)C(=O)C(C(=O)C(=O)Nc1cccc([N+](=O)[O-])c1)c1nc2ccc(Cl)cc2[nH]c1=O` (stereo not drawn), -1.5% (inactive). As to `O=C1C2C=CC(n3[nH]c(=O)n(Cc4ccccc4)c3=O)CC2C(=O)N1c1ccc(Br)cc1` (stereo not drawn), the growth inhibition is 4.15% (inactive). On to `CC1=NC2c3c(-c4ccc(Cl)cc4)cn(-c4ccc(C)cc4)c3N=CN2N1` (stereo not drawn), for which the growth inhibition is 0.5% (inactive). As for `CC1CN=C(N(C(=O)Nc2ccc(Cl)cc2)c2cccc(Cl)c2)S1` (stereo not drawn), the figure is -14.8% (inactive). In the case of `O=C(O)CCCCC1CCCC1` it was 18.5% (inactive); in that of `CCOC(=O)CC[C@@H](NC(=O)c1ccc(NCc2ccc3nc(OC)c(OC)nc3c2)cc1)C(=O)OCC`, 15.8% (inactive). As for `Nc1nc(N)nc(-c2ccccc2NC(=O)c2ccccc2N)n1`, the figure is 6.85% (inactive); as for `O=C(O)c1c2ccccc2nc2c1sc1ccccc12`, -1.45% (inactive).

As for `CS(=O)(=O)OC12CC3CC(CC(C3)C1)C2`, the growth inhibition was -0.75% (inactive). As for `O=C(Nc1ccc([N+](=O)[O-])cc1)c1ccc(Cl)cc1`, the figure is 5.15% (inactive); as for `CC(C)c1ccc2c(c1)CCC1C2(C)CCCC1(C)C(O)c1ccccc1` (stereo not drawn), 8.05% (inactive).

As to `Nc1c(C(=O)O)cccc1C(=O)O`, the growth inhibition is 4.1% (inactive). As for `CCC1(CC)C(=O)NN(C(=O)c2ccccc2)C1=O`, the figure is -4.45% (inactive); as for `C#CCN(C(=O)C(F)(F)F)C(/C=C\C(=O)OC)(C(=O)OCC)C(=O)OCC`, -17.2% (inactive).

`CCC(=O)C(CC)c1ccccc1` (stereo not drawn): the growth inhibition is 4.4% (inactive). `O=C(CCn1ccnc1[N+](=O)[O-])NCCCn1ccnc1[N+](=O)[O-]`: the growth inhibition is -34.4% (inactive). As for `CC1(C)OC2OC(C3CC3)C(O)C2O1` (stereo not drawn), the figure is 11.9% (inactive); as for `COc1ccc(NC(=O)N(C)Cc2ccccc2Cl)cc1`, 11.2% (inactive); as for `[N-]=[N+]=CC(=O)CCN1C(=O)c2ccccc2C1=O`, 1.15% (inactive). As for `CSc1ccc(NC(=O)Nc2ccccc2C(F)(F)F)cc1`, the figure is 34.5% (inactive); as for `CCOC(OCC)C(C)(C)OC=O`, 10.6% (inactive).
